Experimental data reported in PubChem BioAssay AID492960 (National Center for Advancing Translational Sciences (NCATS), 2010).
Inconclusive results are not listed. Calls of active or inactive are those of the source. Calls follow the shape of the dose curve; as a rule, active = well fitted curve in the direction sought with a large enough effect; inconclusive = small, poorly fitted or top-dose-only effect, or effect the other way, or another doubt; inactive = no such curve, though single readings can be large or run the other way.

test: Secondary Assay for lipid storage modulators: HepG2 cell LDSA assay for probe SAR; conditions: HepG2 lipid droplet BODIPY, laser-scanning cytometry, 18-24 h; series mostly up to 46.1 µM; activity, negative = less lipid: at the top concentration
Source text: NIH Molecular Libraries Probe Production Centers Network [MLPCN] NIH Chemical Genomics Center [NCGC] MLPCN Grant: 1 R03 MH085686-01 Assay Submitter (PI): Beller, Mathias; Max-Planck-Institut fur Biophysikalische Chemie NCGC Assay Overview: Storing lipids as a reservoir for energy or the anabolism of elementary metabolites is a common feature of probably all cells and is conserved from bacteria to humans. The universal cellular lipid storage organelle is the so-called lipid storage droplet (LD). Although ubiquitous, LDs share a simple structure composed of a hydrophobic core that harbors the storage lipids, which is shielded by a droplet-specific phospholipid monolayer to which proteins are attached. The current model of LD biogenesis involves an incorporation of the lipid core into the membrane leaflets of the endoplasmic reticulum (ER) followed by a subsequent budding-like maturation of a LD, which ultimately pinches off. Once released, LD volume can increase by localized lipogenesis or fusion of existing droplet. Storage lipids are re-mobilized enzymatically by lipase activity. Lipase regulation in the adipocyte is heavily studied and involves multiple components including catecholamine signaling, the LD-associated proteins Perilipin and comparative gene identification (CGI-58) and at least two lipases named hormone sensitive lipase (HSL) and adipocyte triglyceride lipase (ATGL). LD regulation outside of the adipocyte is poorly understood and only few components are known. However, there is an urgent need to learn more about ectopic fat depots as mislocalized storage of lipids, for example in the liver or muscle, is an eminent health problem associated with insulin resistance or the metabolic syndrome.
NCGC Assay Protocol Summary: The assay was performed with HepG2 cells, using an oleic acid feeding protocol similar to the S3 assay. We dispensed 4 uL of cells to give 700 cells/well into Greiner bio-one 1,536-well plates (black walled, clear bottom). Triacsin C (Sigma-Aldrich T-4540), an inhibitor of long-chain fatty acyl CoA synthetase that blocks synthesis of triglycerides, was used as a positive control for lipid under-storage using a final concentration of 20 uM. The orexin antagonist, SB408124 - previously identified to stimulate lipid over-storage, was used as a positive control for lipid over-storage using a final concentration of 20 uM. A total of 23 nL of compound solution of different concentrations were transferred to the assay plates using a Kalypsys pin tool equipped with a 1,536-pin array containing 10-nL slotted pins (FP1S10, 0.457-mm diameter, 50.8 mm long; V&P Scientific). One microliter of oleic acid was added (400 uM final concentration), and the plate was lidded with stainless steel rubber gasket lined lids containing pinholes. After 18-24 h incubation at […] and 95% humidity, 4 uL of the dyes BODIPY 493/503 (Molecular Probes) and the Cell Tracker Red CMTPX dye (Molecular Probes) were added to the wells to stain lipid droplets and enumerate cell number, respectively. Fluorescence was detected by excitation of the fluorophores with a 488-nm laser on an Acumen Explorer (TTP Lab Tech). The total intensity in channel 2 (500-530 nm) reflected lipid droplet accumulation. Cells were detected using channel 3 (575-640 nm) with 5-um width and 100-um depth filters. The ratio of the number of objects in PMT channel 2 over the number of objects in PMT channel 3 was also calculated. Percent activity was computed relative to an internal control (100% inhibited lipid droplet deposition due to the presence of 20 uM Triacsin C), which was added to 32 wells/plate.

Row | Structure (SMILES) | activity, negative = less lipid | Potency
1 | CCOc1ccc(CCNC(=O)c2ccc3[nH]ccc3c2)cc1OCC | 67.5% (inactive) | –
2 | CCOC(=O)C1CCN(C(=O)C2(NC(=O)NCc3ccccc3)CCCCC2)CC1 | -15.6% (inactive) | –
3 | O=C(O)c1cccc(-c2noc(-c3ccccc3F)n2)c1 | 9.09% (inactive) | –
4 | CCOc1ccc(CCNC(=O)c2csc(Br)n2)cc1OCC | -2.6% [at 38.8 µM] (inactive) | –
5 | O=C(NC1CCCc2c1cnn2-c1ccc(F)cc1F)C1CCCCN1 (stereo not given) | -13.5% (inactive) | –
6 | COc1ccc(CCNC(=O)c2cc3sccc3n2Cc2ccccc2)cc1OC | 11.7% (inactive) | –
7 | CCOC(=O)C1CCN(C(=O)C2(NC(=O)Nc3ccccc3Cl)CCC2)CC1 | 1.3% (inactive) | –
8 | COc1ccc(-c2cnc(SCC(=O)Nc3nccs3)n2Cc2ccccc2)cc1 | 7.79% (inactive) | –
9 | O=C(NC1CCCc2c1cnn2-c1ccc(F)cc1F)c1ccccn1 (stereo not given) | – | inactive
10 | CCOc1ccc(CCNC(=O)c2cc3sccc3n2Cc2ccc(OC(F)F)cc2)cc1OCC | -20.8% (inactive) | –
11 | O=C(NC1CCCc2c1cnn2-c1ccccc1F)c1cccc2nccnc12 (stereo not given) | 0% (inactive) | –
12 | O=C(NC1CCCc2c1cnn2-c1ccc(F)cc1F)c1cccs1 (stereo not given) | -28.1% (inactive) | –
13 | CCOc1ccc(CCNC(=O)c2cc3ccccc3n2C)cc1OCC | 9.09% (inactive) | –
14 | O=C(c1cc2sccc2n1Cc1ccccc1)N(CCc1ccc(O)c(O)c1)Cc1ccccc1 | 0% (inactive) | –
15 | O=C(NC1CCCc2c1cnn2-c1ccc(F)cc1F)c1cnccn1 (stereo not given) | 10.3% (inactive) | –
16 | COc1ccc(-n2ncc3c2CCCC3NC(=O)c2cnc(C)cn2)cc1 (stereo not given) | – | 12.5 µM (active)
17 | CCCn1c(-c2ccc(OC)cc2)cnc1SCC(=O)Nc1nc(C)c(C)s1 | 6.49% (inactive) | –
18 | Cc1cc(SCc2sc(-c3ccc(C(F)(F)F)cc3)nc2C)ccc1OCC(=O)O | 1.3% (inactive) | –
19 | CCOc1ccc(CCNC(C)=O)cc1OCC | 15.6% (inactive) | –
20 | O=C(Nc1ccccc1-c1cn2c(CN3CCNCC3)csc2n1)c1cnc2ccccc2n1 | – | 11.2 µM (active)

Row | Structure (SMILES) | activity, negative = less lipid | Potency
21 | CCOc1ccc(CCNC(=O)C2COc3ccccc3O2)cc1OCC (stereo not given) | 6.49% (inactive) | –
22 | CCOc1ccc(CCNC(=O)c2cc3sccc3n2CC=C(C)C)cc1OCC | -19.5% (inactive) | –
23 | CCOc1ccc(CCNC(=O)c2ccccn2)cc1OCC | 48.1% (inactive) | –
24 | CCOc1ccc(CCNC(=O)c2cc3sccc3n2Cc2ccc(-n3cncn3)cc2)cc1OCC | 18.2% (inactive) | –
25 | CCOc1ccc(CCNC(=O)c2cccs2)cc1OCC | 40.3% (inactive) | –
26 | O=C(NC1CCCc2c1cnn2-c1ccc(F)cc1F)C1CCCCC1 (stereo not given) | 8.73% (inactive) | –
27 | CCOc1ccc(CCNC(=O)c2ccc3ccccc3n2)cc1OCC | 61% [at 38.8 µM] (inactive) | –
28 | CCOC(=O)C1CCN(C(=O)C2(NC(=O)Nc3ccccc3Cl)CCCCC2)CC1 | 28.6% (inactive) | –
29 | COc1ccc(CCNC(=O)c2cc3sccc3n2Cc2ccc(Cl)cc2)cc1OC | -24.7% (inactive) | –
30 | CCOc1ccc(CCNC(=O)C2CCCCC2)cc1OCC | 26% (inactive) | –
31 | C[C@@H](NCCCc1cccc(C(F)(F)F)c1)c1cccc2ccccc12 | -13% (inactive) | –
32 | CCOc1ccc(CCNC(=O)C2=C(C)OCCO2)cc1OCC | 13% (inactive) | –
33 | O=C(O)CCc1ccc(NCc2cccc(Oc3ccccc3)c2)cc1 | 1.3% (inactive) | –
34 | CCOc1ccc(CCNC(=O)c2ccc(C3(C(F)(F)F)N=N3)cc2)cc1OCC | 36.4% (inactive) | –
35 | O=C(NC1CCCc2c1cnn2-c1ccc(F)cc1F)C1CC1 (stereo not given) | -7.14% (inactive) | –
36 | CCn1c(C(=O)NCCc2ccc(OC)c(OC)c2)cc2sccc21 | -7.94% (inactive) | –
37 | CN(C)CC(=O)NC1CCCc2c1cnn2-c1ccc(F)cc1F (stereo not given) | -19% (inactive) | –
38 | CCOc1ccc(CCNC(=O)c2cc3sccc3n2Cc2cccc(C)c2)cc1OCC | -22.1% (inactive) | –
39 | Cc1ccc(-c2cnc(SCC(=O)Nc3nc(C)cs3)n2Cc2ccco2)cc1 | -16.9% (inactive) | –
40 | O=C(Cc1ccccc1)NC1CCCc2c1cnn2-c1ccc(F)cc1F (stereo not given) | 5.04% (inactive) | –
